Data as given in the supplement of paper PMC7801607.

Legend:
[1] = test system: CHO; assay: % viability of CHO cells (MTT); higher = less toxic; settings: 48 h
Summary of the method: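 CHO cells seeded at 10^6 cells/well were exposed to compound at 2 or 20 µM for 48 h. Survival, as percent of untreated cells, was measured with the colorimetric tetrazolium (MTT) assay.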

[2] = test system: HepG2-A16-CD81; assay: % inhibition of HepG2 viability (CellTiter-Glo); higher = more toxic; settings: 5 µM
[3] = test system: Plasmodium falciparum NF54 stage IV/V gametocytes; assay: % inhibition of gametocyte viability (PrestoBlue); higher = more inhibition; settings: 48 h
Summary of the method: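 Compound was tested at 1 or 5 µM against Stage IV/V NF54 gametocytes plated at 100 µL/well (2% gametocytaemia, 5% haematocrit). After 48 h of stationary, hypoxic incubation at 37 °C, 10 µL PrestoBlue was added for 2 h before reading 612 nm fluorescence from 70 µL of transferred supernatant. Gametocyte viability inhibition, as a percentage, was scaled against vehicle and kill controls from a single run.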

[4] = test system: Plasmodium falciparum NF54 asexual blood stage; assay: % inhibition of asexual blood stage proliferation (pLDH); higher = more inhibition; settings: 72 h
Summary of the method: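 In 96-well plates, compound at 2 or 20 µM was added to Plasmodium falciparum NF54 ring-stage cultures (1% haematocrit, 2% parasitaemia). Plates were incubated for 72 h at 37 °C in 4% CO2, 3% O2 and 93% N2, and survival was then read at 620 nm using the parasite lactate dehydrogenase assay. Inhibition of asexual proliferation, expressed as a percentage, was normalised to controls.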

[5] = test system: Plasmodium falciparum NF54 stage IV/V gametocytes; assay: % inhibition of gametocyte viability (ATP bioluminescence); higher = more inhibition; settings: 24 h
Summary of the method: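 Density gradients were used to enrich stage IV/V NF54 gametocytes, which were then seeded into 96-well plates at 30,000 per well with compound at 1 or 5 µM. The plates were incubated at 37 °C for 24 h, and ATP was measured with the Promega BacTiter Glo bioluminescence system. Percent inhibition of gametocyte viability was normalised to the plate controls from a single run.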

[6] = test system: Plasmodium falciparum NF54 stage IV/V gametocytes; assay: % inhibition of gametocyte viability (luciferase reporter); higher = more inhibition; settings: 48 h
Summary of the method: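 Compound at 1 or 5 µM was added to stage IV/V NF54-Pfs16-GFP-Luc gametocytes (2% gametocytaemia, 2% haematocrit) and incubated stationary and hypoxic at 37 °C for 48 h. A GloMax-Multi+ reader measured luminescence over 10 s integration on 30 µL lysate plus 30 µL Promega luciferin substrate. Percent inhibition values were normalised to controls within a single run.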

[7] = test system: Plasmodium berghei ANKA liver stage in HepG2-A16-CD81; assay: % inhibition of liver stage parasite viability (luciferase); higher = more inhibition; settings: 5 µM; 48 h
Experimental: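 Single-concentration screen of the MMV Pandemic Response Box. P. falciparum NF54 asexual blood stages: pLDH assay, 72 h at 37 °C, 2 and 20 µM, n=2. Stage IV/V gametocytes (NF54): luciferase reporter (NF54-Pfs16-GFP-Luc, 48 h), ATP bioluminescence (24 h) and PrestoBlue (48 h) at 1 and 5 µM, n=1. P. berghei liver stage (luciferase in HepG2-A16-CD81, 48 h post infection) at 5 µM, n=4. All normalised to DMSO and kill controls as % inhibition.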
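Wherever % inhibition of HepG2 viability (CellTiter-Glo) is given: HepG2-A16-CD81 hepatoma cells plated as in the liver-stage assay but without sporozoites, with DMSO wells as negative and 25 µM puromycin as positive control.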

| SMILES | % viability of CHO cells ([1]; 2 µM) | % viability of CHO cells ([1]; 20 µM) | % inhibition of HepG2 viability [2] | % inhibition of gametocyte viability ([3]; 1 µM) | % inhibition of gametocyte viability ([3]; 5 µM) | % inhibition of asexual blood stage proliferation ([4]; 2 µM) | % inhibition of asexual blood stage proliferation ([4]; 20 µM) | % inhibition of gametocyte viability ([5]; 1 µM) | % inhibition of gametocyte viability ([5]; 5 µM) | % inhibition of gametocyte viability ([6]; 1 µM) | % inhibition of gametocyte viability ([6]; 5 µM) | % inhibition of liver stage parasite viability [7] |
| --- | --- | --- | --- | --- | --- | --- | --- | --- | --- | --- | --- | --- |
| COC(=O)Nc1nc2c(C)cccc2[nH]1 | 101% | 86.1% | -1.33% | < 0% | < 0% | -2.03% | -14% | < 0% | < 0% | < 0% | < 0% |  |
| Nc1ccc2oc(=O)ccc2c1I | 72.9% | 60% | -2.48% | < 0% | < 0% | 29.8% | 37.3% | < 0% | < 0% | 3.24% | 2.65% |  |
| CN(C/C=C/C#CC(C)(C)C)Cc1cccc2ccccc12 | 101% | 117% | -4.35% | < 0% | < 0% | -1.71% | 61.2% | < 0% | < 0% | < 0% | < 0% |  |
| CN1c2ccc(Cl)cc2N(c2ccccc2)C(=O)c2cn(Cc3ccc(CN4CCOCC4)cc3)nc21 | 90.9% | 69.1% | -4.81% | 18.2% | 30.1% | 0.489% | 23.7% | 0.0957% | < 0% | 15.5% | 0.583% |  |
| CONC(=N)c1ccc(-c2ccc(-c3ccc(C(=N)NOC)cc3)o2)cc1 | 111% | 121% | 2.49% | 11.8% | 9.28% | -3.01% | 1.5% | 0.615% | < 0% | < 0% | < 0% |  |
| CCOC(=O)/C=C/[C@H](C[C@@H]1CCNC1=O)NC(=O)[C@@H](CC(=O)[C@@H](NC(=O)c1cc(C)on1)C(C)C)Cc1ccc(F)cc1 | 124% | 129% | 2.38% | 27.5% | 17.3% | 16.3% | 53.7% | 4.33% | < 0% | 1.29% | 10.2% |  |
| O=C(Nc1ccc(F)cc1)c1nn(-c2ccccc2)c(=O)cc1Cl | 110% | 106% | 2.98% | 30.6% | 81% | 35.1% | 98.7% | 2.79% | 5.32% | 29.4% | 91.6% |  |
| CCCC1(C2CC2)c2cc(Cl)ccc2NC(=O)N1C (centres undefined) | 60.2% | 59.9% | 1.91% | < 0% | 6.87% | 18% | 53.6% | < 0% | < 0% | 0.472% | < 0% |  |
| CCOC(=O)Nc1cc(NC(C)CC(C)CN(CC)CC)c2nc(-c3ccccc3)c(-c3ccccc3)nc2n1 (centres undefined) | 94% | 116% | 12.9% | 26.4% | 51.1% | 37.7% | 54.6% | 28% | 75% | < 0% | 51.1% |  |
| O=C(NCc1ccccc1Cl)c1cnc2ccccc2n1 | 106% | 124% | 5.29% | < 0% | < 0% | 6.58% | 48.8% | < 0% | < 0% | < 0% | < 0% |  |
| COc1ccc(NC(=O)c2cc3ccccn3n2)cc1 | 112% | 57% | -0.446% | < 0% | 10.6% | 20.3% | 87.1% | < 0% | < 0% | < 0% | < 0% |  |
| COc1ccc(CNC(=O)C2CCN([C@H](C)c3cccc4ccccc34)CC2)cc1 | 128% | 70.1% | 0.399% | < 0% | 11% | 79.1% | 64.2% | 8.45% | 8.31% | 12.8% | < 0% |  |
| O=[N+]([O-])c1cn(Cc2nc(O)nc(O)c2Br)cn1 | 95.9% | 109% | -3.1% | 9.08% | 21.3% | 38.7% | 55.8% | 0.137% | < 0% | < 0% | 4.07% |  |
| Cc1cc(C2CCCCC2)n(O)c(=O)c1 | 95.2% | 69.7% | 13.4% | < 0% | 58.2% | 9.8% | 77.8% | 36.1% | < 0% | < 0% | < 0% |  |
| CC(Oc1ccc(Cl)cc1Cl)C(=O)NCc1ccc2c(c1)OCO2 (centres undefined) |  |  |  | < 0% | 35.3% | -4.14% | -3.59% | < 0% | < 0% | < 0% | < 0% | 7.01% |
| OC[C@@H]1CC[C@H](n2cnc3c(O)ncnc32)O1 | 119% | 114% | -1.26% | 1.35% | 4.95% | 47.1% | 26.7% | < 0% | < 0% | 0.0967% | < 0% |  |
| CC1(C)[C@H](C(=O)O)N2C(=O)C[C@H]2S1(=O)=O |  |  |  | < 0% | < 0% | 11.2% | 34.3% | < 0% | < 0% | < 0% | < 0% |  |
| CCc1nc(N)nc(N)c1C#CC(C)c1cc(OC)cc(-c2ccncc2)c1 (centres undefined) | 89.5% | 52.5% | 20.8% | < 0% | 9.41% | 51.1% | 94% | < 0% | < 0% | < 0% | < 0% |  |
| Cc1ccc(N2CCC(CCOc3ccc(S(C)(=O)=O)cc3)CC2)nn1 | 89.6% | 123% | 1.45% | 0.785% | < 0% | 9.69% | 64.6% | 1.5% | < 0% | 0.296% | < 0% |  |
